According to PubChem BioAssay (NCI):
This is part of a sample that, as a whole, favours compounds with a hit. Of some 83,000 tested, about 20% had one in any assay.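 Plates (96-well) were seeded with cells, treated with compound at one concentration, and incubated for 48 hours before percent growth was determined.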 The source made the active and inactive calls. How the source made its calls: active means growth percent below 10; inactive means the rest.

How the values were obtained:
Assay in all cases: NCI-60 one-dose screen, 48 h (100 = growth as untreated, 0 = no growth, -100 = all killed)
Settings in all cases: 10 µM
OVCAR-8 ovarian = system: OVCAR-8 ovarian
OVCAR-5 ovarian = system: OVCAR-5 ovarian
OVCAR-4 ovarian = system: OVCAR-4 ovarian
SK-OV-3 ovarian = system: SK-OV-3 ovarian
IGROV1 ovarian = system: IGROV1 ovarian
OVCAR-3 ovarian = system: OVCAR-3 ovarian
NCI/ADR-RES ovarian = system: NCI/ADR-RES ovarian
BT-549 breast = system: BT-549 breast
MDA-MB-435 melanoma = system: MDA-MB-435 melanoma
MCF7 breast = system: MCF7 breast
HCT-116 colon = system: HCT-116 colon
KM12 colon = system: KM12 colon
HS 578T breast = system: HS 578T breast
T-47D breast = system: T-47D breast
SW-620 colon = system: SW-620 colon
HCC-2998 colon = system: HCC-2998 colon

Measured: growth

COc1cc(/C(=C2/O[C@@H]([C@H]3COC(C)(C)O3)[C@H]3OC(C)(C)O[C@@H]23)c2ccc3ccccc3c2)cc(OC)c1OC
active: OVCAR-3 ovarian -6.76% | HCT-116 colon -56.4%
inactive: OVCAR-8 ovarian 18.9% | OVCAR-5 ovarian 38.2% | OVCAR-4 ovarian 25.7% | SK-OV-3 ovarian 51.4% | IGROV1 ovarian 21.4% | NCI/ADR-RES ovarian 25.9% | BT-549 breast 22.2% | MDA-MB-435 melanoma 26.2% | MCF7 breast 22.8% | KM12 colon 33.4%

Cc1ccc(Nc2nnc(-c3cc(-c4ccncc4)n(-c4ccccc4)n3)s2)cc1
inactive: OVCAR-8 ovarian 63.5% | OVCAR-5 ovarian 104% | SK-OV-3 ovarian 100% | IGROV1 ovarian 89.2% | OVCAR-3 ovarian 118% | HS 578T breast 61.9% | T-47D breast 64.5% | BT-549 breast 64.8% | MDA-MB-435 melanoma 78.3% | SW-620 colon 94% | MCF7 breast 80.3% | HCT-116 colon 51.3% | HCC-2998 colon 57.1% | KM12 colon 50.8%

Nc1ncn([C@@H]2O[C@H](CO)[C@@H](O)[C@H]2O)c(=O)n1
active: HCT-116 colon -31.5%
inactive: OVCAR-8 ovarian 22.4% | OVCAR-5 ovarian 56.8% | OVCAR-4 ovarian 34.1% | SK-OV-3 ovarian 17.4% | OVCAR-3 ovarian 22.7% | HS 578T breast 23.7% | NCI/ADR-RES ovarian 29.1% | T-47D breast 26.6% | BT-549 breast 16.3% | MDA-MB-435 melanoma 16.6% | SW-620 colon 35.6% | MCF7 breast 23.5% | HCC-2998 colon 11.7% | KM12 colon 16.6%

ClCC#CCSc1ncnc2c1ncn2CC#CCCl
inactive: OVCAR-8 ovarian 24.4% | OVCAR-5 ovarian 14.1% | OVCAR-4 ovarian 34.3% | SK-OV-3 ovarian 45.7% | IGROV1 ovarian 30.7% | HS 578T breast 107% | BT-549 breast 27.5% | MCF7 breast 20.2%
active: OVCAR-3 ovarian -27.5% | T-47D breast -23.1% | MDA-MB-435 melanoma 0.673% | SW-620 colon 2.37% | HCT-116 colon -49% | HCC-2998 colon -24.9% | KM12 colon 6.96%

COc1ccc(-c2cc(-c3cccc(NS(C)(=O)=O)c3)nc(N)c2C#N)cc1
inactive: OVCAR-8 ovarian 37.6% | OVCAR-5 ovarian 53.8% | OVCAR-4 ovarian 51.3% | SK-OV-3 ovarian 20.3% | IGROV1 ovarian 73.4% | T-47D breast 57.5% | BT-549 breast 40.1% | SW-620 colon 27.4% | MCF7 breast 16.5% | HCT-116 colon 17% | KM12 colon 17.6%
active: OVCAR-3 ovarian -48.4% | HS 578T breast -14.3% | MDA-MB-435 melanoma -55.2% | HCC-2998 colon -25.7%

CCCCCCCCCCCCCCCCCCOCC(COCCOCC[N+]1(CCCCCC(=O)[O-])CCCC1)Oc1ncccn1 (configuration not stated)
inactive: SK-OV-3 ovarian 83.5% | OVCAR-3 ovarian 62.6% | HS 578T breast 65.6% | NCI/ADR-RES ovarian 108% | T-47D breast 42.3% | BT-549 breast 33.8% | MDA-MB-435 melanoma 51.7% | SW-620 colon 42.9% | MCF7 breast 25.7% | HCT-116 colon 20.4% | HCC-2998 colon 24.7% | KM12 colon 15.2%
active: OVCAR-5 ovarian -0.76% | IGROV1 ovarian -15.2%

COc1ccc2c(c1)[n+]([O-])c(C#N)c(NC(=O)c1ccco1)[n+]2[O-]
inactive: OVCAR-8 ovarian 65.3% | OVCAR-5 ovarian 111% | OVCAR-4 ovarian 93.8% | SK-OV-3 ovarian 91.2% | OVCAR-3 ovarian 113% | HS 578T breast 92.5% | NCI/ADR-RES ovarian 111% | T-47D breast 91.5% | MDA-MB-435 melanoma 104% | SW-620 colon 108% | MCF7 breast 90.8% | HCT-116 colon 99.9% | KM12 colon 105%

COc1ccc2c(c1)nc(N)c1c3cccnc3cn21
active: OVCAR-8 ovarian 4.95% | SK-OV-3 ovarian 9.24% | NCI/ADR-RES ovarian -2.31% | MDA-MB-435 melanoma -14.3%
inactive: IGROV1 ovarian 17.8% | OVCAR-3 ovarian 20.4% | HS 578T breast 43.1% | T-47D breast 62.6% | BT-549 breast 44.3% | SW-620 colon 20.5% | MCF7 breast 20.4% | HCT-116 colon 10.8% | HCC-2998 colon 20.2%

Cc1ccc(-c2nc(/C=C3/C(=O)N(C)c4ccc(F)cc43)c3ccccn23)cc1
inactive: OVCAR-8 ovarian 99.3% | OVCAR-5 ovarian 106% | OVCAR-4 ovarian 114% | SK-OV-3 ovarian 105% | OVCAR-3 ovarian 112% | HS 578T breast 107% | NCI/ADR-RES ovarian 105% | T-47D breast 109% | BT-549 breast 99.9% | MDA-MB-435 melanoma 111% | SW-620 colon 105% | MCF7 breast 78.6% | HCT-116 colon 89.3% | HCC-2998 colon 104%

OCC1OC(n2cnc3c(N/N=C\c4ccccn4)ncnc32)C(O)C1O (configuration not stated)
active: IGROV1 ovarian -6.53%
inactive: OVCAR-8 ovarian 23.2% | OVCAR-5 ovarian 43.3% | OVCAR-4 ovarian 21.6% | SK-OV-3 ovarian 11.7% | OVCAR-3 ovarian 24.3% | HS 578T breast 14.5% | T-47D breast 25.4% | BT-549 breast 44.3% | MDA-MB-435 melanoma 23.6% | SW-620 colon 23.9% | MCF7 breast 16.8% | HCT-116 colon 11.9% | HCC-2998 colon 10.9% | KM12 colon 26.7%

Nc1ccc2c(c1)Cc1cc(N)c(Br)cc1-2
inactive: OVCAR-8 ovarian 102% | OVCAR-5 ovarian 113% | SK-OV-3 ovarian 101% | IGROV1 ovarian 116% | OVCAR-3 ovarian 115% | HS 578T breast 76.7% | NCI/ADR-RES ovarian 90.2% | T-47D breast 78.5% | BT-549 breast 94.4% | MDA-MB-435 melanoma 102% | SW-620 colon 108% | MCF7 breast 51.4% | HCT-116 colon 101% | HCC-2998 colon 80.8% | KM12 colon 99.6%

CCOC(=O)N1C/C(=C/c2ccc(Cl)cc2)C(=O)/C(=C/c2ccc(Cl)cc2)C1
active: SW-620 colon 1.52% | MCF7 breast 5.24% | HCT-116 colon -60.4% | HCC-2998 colon -59.8%
inactive: OVCAR-8 ovarian 27.8% | OVCAR-5 ovarian 120% | OVCAR-4 ovarian 60.5% | SK-OV-3 ovarian 83.7% | OVCAR-3 ovarian 27.4% | HS 578T breast 63.9% | NCI/ADR-RES ovarian 71% | T-47D breast 69.8% | BT-549 breast 81.5% | MDA-MB-435 melanoma 38.4%

CCCCCCCCN(CCCCCCCC)CCCCCCCCCN1CCCc2cc(OC)ccc21
inactive: OVCAR-8 ovarian 101% | OVCAR-5 ovarian 90.9% | OVCAR-4 ovarian 78.2% | SK-OV-3 ovarian 93.6% | IGROV1 ovarian 101% | HS 578T breast 91.3% | NCI/ADR-RES ovarian 88.5% | T-47D breast 74.3% | BT-549 breast 94.9% | MDA-MB-435 melanoma 104% | SW-620 colon 99% | MCF7 breast 96% | HCT-116 colon 75.7% | HCC-2998 colon 93.2% | KM12 colon 104%

COc1cc(CNCCCCCCN2C(=O)c3cccc4cccc(c34)C2=O)ccc1O
inactive: OVCAR-8 ovarian 69% | OVCAR-5 ovarian 116% | SK-OV-3 ovarian 69% | OVCAR-3 ovarian 90.1% | HS 578T breast 106% | T-47D breast 65.3% | BT-549 breast 83.2% | MDA-MB-435 melanoma 58.1% | SW-620 colon 57.9% | MCF7 breast 11.4% | HCT-116 colon 31.4% | KM12 colon 72.3%
active: HCC-2998 colon -21.3%
